# Data as given in PubChem BioAssay (NCATS).
# Results filed as inconclusive are left out. The source made the active and inactive calls. The call rests on the fitted dose curve; in most records, active means well fitted inhibition curve with a large enough effect; inconclusive means small, poorly fitted or top-dose-only effect; inactive means no such curve, though single readings can be large or run the other way.
# Test: BET inhibitor-based combinations targeting novel dependencies in MECOM-rearranged (r) AML: MV-4-11 cell line (AID 2202233); further: nearly all actives have a fitted effect of over 45% in size
# Settings: MV-4-11 AML viability, CellTiter-Glo luminescence, 48 h; series mostly up to 46 µM; viability, % of control: at the top concentration
# Excerpt: Ecotropic viral insertion site 1 (EVI1) is located on chromosome 3q26.2 as part of the MECOM (MDS and EVI1 complex) locus. Under normal hematopoiesis, EVI1 is a regulator of hematopoietic stem cell maintenance and self-renewal and EVI1 levels decrease as the cells differentiate. In approximately 5-10% of de novo acute myeloid leukemia (AML) EVI1 is aberrantly expressed, including Chromosomal inv(3)(q21;q26.2) or t(3;3)(q21;q26.2) alterations (MECOM-r) that account for about 50% of AML with EVI1 overexpression 31. AMLs with high levels of EVI1 have a poor prognosis and an overall survival time averaging between 10-14 months. EVI1 overexpression confers resistance in leukemia cells, highlighting the need to develop new targeted therapies for EVI1 overexpressing AMLs. Here, we performed an unbiased chemical drug screening by evaluating the single agent activity of a collection of 2,480 oncology-focused, approved and investigational drugs (NCATS Mechanism Interrogation Plates, MIPE v5.0) against a panel of seven AML cell lines. These included four MECOM-r cell-lines (AML-191, AML-194, UCSD-AML1 and HNT-34) and three non-MECOM-r AMLs (MV4-11, OCI-AML3 and SET-2). Exploiting the mechanistic redundancy built in the library, we identified target-level sensitivities in MECOM-r AML cells and relative activity as compared to other AML subtypes.
# A collection of 2480 mechanistically annotated dugs (MIPE v5.0) was used to screen four 3q26.2 rearranged AML cell lines and three non-3q26.2 rearranged AML cell lines. This library purposely exploits redundancy by including multiple inhibitors of key onco-targets, while simultaneously encompassing mechanistic diversity, targeting more than 800 distinct mechanisms of action. Briefly, cells were seeded in 5 uL of growth media using a Multidrop Combi dispenser into 1536 well white polystyrene tissue culture treated plates (Corning) at a density of 500cells/well. For each cell-line, for each of the 2480 drugs in MIPE v5.0 library, an 11-point dose curve was generated via a 1536 pin-tool. Plates were incubated for 48 hr at standard incubator conditions, covered by a stainless steel gasketed lid to prevent evaporation. Cell viability was determined by luminescence based, Cell Titer Glo assay (Promega). In detail, 3 uL of Cell Titer Glo were added to each well and plates were incubated at room temperature for 15 min with a stainless-steel lid in place. Luminescence readings were taken using a Viewlux (PerkinElmer) with a 2 s exposure time per plate. Compound dose-response curves were normalized to DMSO and empty well controls on each plate. Quantitative drug activity data from dose-response curves was determined utilizing area Under the Curve (AUC) and Z-transformed AUC (Z-AUC, a mean-centering transformation applied to each individual cell-line screened).
# Potency means the concentration at half of the fitted maximal effect.
Compound,Potency,"viability, % of control"
C=CC(=O)N1CCC[C@@H](n2nc(-c3ccc(Oc4ccccc4)cc3)c3c(N)ncnc32)C1,2950 nM (active),
C[C@@H]1CC(=O)Nc2cccc(-c3cnn(C(C)(C)C)c3)c2N1,16600 nM (active),
O=C(NO)c1cnc(N2C[C@H]3C[C@@H]2CN3c2cc(C(F)(F)F)ccn2)nc1,2090 nM (active),
CCC(=O)OCC(=O)C1(OC(=O)CC)C(C)CC2C3CCC4=CC(=O)C=CC4(C)C3(F)C(O)CC21C (stereo not given),,76.2% (inactive)
CN1CCN(c2ccc3nc(-c4c(N)c5c(F)cccc5[nH]c4=O)[nH]c3c2)CC1,59 nM (active),
OC1CCC([C@H](O)C[C@H]2c3c(F)cccc3-c3cncn32)CC1 (stereo not given in full),,109% (inactive)
CN(C)c1ccc(O)c2c1C[C@H]1C[C@H]3[C@H](N(C)C)C(=O)C(C(N)=O)=C(O)[C@@]3(O)C(=O)C1=C2O,,70.5% (inactive)
CC(C)Oc1ccc(C(=O)N[C@H](CNC(=O)CN(C)C)Cc2ccc(-c3cn4cccc([C@H](C)O)c4n3)cc2)cc1Cl,166 nM (active),
Cc1cc(C(=O)Nc2cc(Nc3ccc4c(/C=C/c5ccccn5)n[nH]c4c3)ccc2F)n(C)n1,16600 nM (active),
COc1cc2nccc(Oc3ccc(NC(=O)c4cn(C(C)C)c(=O)n(-c5ccc(F)cc5)c4=O)cc3F)c2cc1OC,468 nM (active),
COc1ccc2[nH]c(C(=O)N3CCC(CC(C)(C)O)CC3)cc2c1,,101% (inactive)
Cc1ccc(-n2nc(C(C)(C)C)cc2NC(=O)NCc2cc(F)ccc2Oc2ccc3c(cnn3CCO)c2)cc1,18600 nM (active),
COc1ccc(Oc2cc(NCCC(F)(F)F)c3ncc(-c4ccc(C(=O)NC5CC5)c(C)c4)n3n2)c(F)c1F,66.1 nM (active),
Cc1c(Cl)cccc1S(=O)(=O)Nc1nc(CCN2CCOCC2=O)cs1,,123% (inactive)
Cc1cc(OCCCc2c3n(c4c(-c5c(C)nn(C)c5C)c(Cl)ccc24)[C@H](C)CN(c2cn(C)c4ccc(C(=O)O)cc24)C3=O)cc(C)c1Cl,468 nM (active),
COc1cc(N2CCN(C)CC2)ccc1Nc1ncc2c(n1)N(C)c1ccccc1C(=O)N2C,1320 nM (active),
C=CCNC1=C2C[C@@H](C)C[C@H](OC)[C@H](O)[C@@H](C)/C=C(\C)[C@H](OC(N)=O)[C@@H](OC)/C=C\C=C(/C)C(=O)NC(=CC1=O)C2=O,1860 nM (active),
C=C(c1ccc(C(=O)O)cc1)c1cc2c(cc1C)C(C)(C)CCC2(C)C,148 nM (active),
Cn1cc(CNCC2CCN(c3ncc(C(=O)NO)cn3)CC2)c2ccccc21,83.3 nM (active),
CCC(=O)Nc1cccc(Oc2nc(Nc3ccc(N4CCN(C)CC4)cc3OC)ncc2Cl)c1,7420 nM (active),

Compound,Potency,"viability, % of control"
Cc1ccc(NC(=O)c2ccc3c(c2)OCCO3)cc1NC(=O)c1ccc2nc(OCCN3CCCC3)ccc2c1,91 nM (active),
COc1cc(C)[nH]c(=O)c1CN1CCc2c(Cl)cc([C@H](OC)C3COC3)c(Cl)c2C1=O,,117% (inactive)
N#C/C(=C(/N)Sc1ccc(N)cc1)c1ccccc1C(F)(F)F,18600 nM (active),
COc1ccc(S(=O)(=O)N(C(C)=O)c2ccccc2/C=C/c2cc[n+]([O-])cc2)cc1,1180 nM (active),
c1ccc(Cn2c(-c3ccc(OCC(C4CCNCC4)n4c(-c5ccccc5)nc5ccccc54)cc3)nc3ccccc32)cc1 (stereo not given),8330 nM (active),
CN1CCN(c2ccc3nc(-c4cc(C(C)(C)C)c(OCCCC(=O)NCCCN=[N+]=[N-])c(C(C)(C)C)c4)[nH]c3c2)CC1,7420 nM (active),
Cc1ccc(C(=O)N(CCCN)[C@@H](c2oc3cc(Cl)ccc3c(=O)c2Cc2ccccc2)C(C)C)cc1,37.2 nM (active),
COc1ccc(N2C(=O)N(c3c(C)cccc3Cl)Cc3cnc(Nc4ccc(C5CCN(C)CC5)cc4OC)nc32)nc1,2950 nM (active),
COC(=O)[C@H](CCCN=C(N)N)NS(=O)(=O)c1ccc(C)cc1,,115% (inactive)
Cc1ccc(C(=O)Nc2ccc(CN3CCN(C)CC3)c(C(F)(F)F)c2)cc1C#Cc1cnc2[nH]ncc2c1,2.3 nM (active),
CN1CCN(Cc2ccc(Nc3ncc(Cl)c(Nc4ccccc4S(=O)(=O)N(C)C)n3)cc2)CC1,53.9 nM (active),
C[C@H]1O[C@@H](O[C@H]2[C@@H](O)C[C@H](O[C@H]3[C@@H](O)C[C@H](O[C@H]4CC[C@@]5(C)[C@H](CC[C@@H]6[C@@H]5C[C@@H](O)[C@]5(C)[C@@H](C7=CC(=O)OC7)CC[C@]65O)C4)O[C@@H]3C)O[C@@H]2C)C[C@H](O)[C@@H]1O,105 nM (active),
O=C(NC[C@H](O)CO)c1ccncc1Nc1ccc(I)cc1F,5900 nM (active),
CONC(=O)c1ccccc1Nc1cc(Nc2cc(C)nn2C(C)C)ncc1Cl,14800 nM (active),
COc1ccc(C(=O)N2CCN(c3ccc4c(c3)CCC(=O)N4)CC2)cc1OC,,113% (inactive)
NS(=O)(=O)Oc1ccc2c3c(c(=O)oc2c1)CCCCC3,,92.6% (inactive)
CC(C)c1c(-c2ccccc2)nc2c(C#N)c[nH]n2c1=O,,117% (inactive)
CCC(=O)NC[C@H](Cc1ccc(OCCc2nc(-c3ccccc3)oc2C)cc1)N/C(C)=C\C(=O)c1ccc(C(F)(F)F)cc1,23500 nM (active),
CC(C)=CCC/C(C)=C/CC/C(C)=C/CSc1ccccc1C(=O)O,11800 nM (active),
COc1cc(C(C)C)c2c(c1)S(=O)(=O)N(COc1cc(=O)n3cccc(OCCN4CCCCC4)c3n1)C2=O,23500 nM (active),
